Compound activity: PubChem BioAssay, National Center for Advancing Translational Sciences (NCATS)
An excerpt weighted towards active compounds, which were near 15% of everything screened.
SARS PLP yeast – SARS-CoV PLP inhibition in yeast; S. cerevisiae expressing SARS-CoV PLpro, growth rescue; 0.19% of 330,000 active; AID 485353; Potency, µM (series often up to 32.9 µM), inactives show at the top dose activity, positive = growth rescue, actives largely listed as activators; calls by dose curve; further: potency means the concentration at half of the fitted maximal effect; 0% is about no effect; nearly all actives have a fitted effect of over 55% in size
HCV inhibitor – inhibitors of hepatitis C virus infection | Huh7.5.1 HCVcc-Cre infection, luciferase reporter, 44 h | Potency, µM (series often up to 41.8 µM), without a hit: top-dose activity change, negative = inhibition, usual class: inhibitors | 3.4% of 340,000 active; further: potency means the concentration at half of the fitted maximal effect; on the % scale 0 is the no-effect control and ±100 the full control effect
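Luciferase read-out (15 sec integration) after a 15 min room-temperature substrate step quantifies HCVcc-Cre infection. Cells, 1,000 per well, had compound added 4 h post-plating, then virus at ~0.5 moi, and were cultured 44 h.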
Sm TGR inh – inhibitors of Schistosoma mansoni thioredoxin glutathione reductase. Q962Y6. purified TGR, DTNB reduction, TNB absorbance 405 nm. Potency, µM (highest dose often 114 µM), for the others: top-dose activity change, negative = inhibition, actives largely listed as inhibitors. 3% of 360,000 active. AID 485364; further: potency means the concentration at half of the fitted maximal effect; on the % scale 0 is the no-effect control and ±100 the full control effect; nearly all actives have a fitted effect of over 60% in size
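Kinetic colorimetric format: TGR-catalysed, NADPH-driven DTNB reduction monitored via TNB absorbance. Enzyme dispensed at 20 nM; compound exposure 15 min at room temperature before reaction start.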
Pf growth 48h – inhibits P. falciparum growth in the first generation, 48 h | 5.9% of 310,000 active | P. falciparum luciferase growth in erythrocytes, 48 h | Potency, µM (doses to about 28.7 µM), inactives show at the top dose activity change, negative = inhibition, usual class: inhibitors; further: potency means the concentration at half of the fitted maximal effect; on the % scale 0 is the no-effect control and ±100 the full control effect
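Firefly luciferase activity from engineered P. falciparum reports growth; inhibitors lower the luminescent signal. Cultures contained 2% hematocrit erythrocytes at 0.1% final parasitemia.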
Pf growth 96h – P. falciparum growth inhibition at 96 hours. P. falciparum luciferase reporter growth, 96 h. Potency, µM (highest dose often 28.7 µM), for inactives: top-dose activity change, negative = inhibition, usual class: inhibitors. 6.9% of 320,000 active; further: potency means the concentration at half of the fitted maximal effect; on the % scale 0 is the no-effect control and ±100 the full control effect
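Compounds incubated with erythrocytes infected by luciferase-expressing P. falciparum (2% hematocrit, 0.05% parasitemia final) for 96 hours, 37 C in 5% CO2. Growth inhibition scored as decreased luciferase luminescence.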
HCMV inh – human cytomegalovirus inhibition; AID 1259415; 4.5% of 410,000 active; activity change, negative = inhibition, % at 57.5 µM; HFF cells, HCMV-luciferase reporter, 72 h; hits give low values; in the data active means activity change below about -60%; inconclusive means no clear call, values can overlap the other calls; inactive means above about -39%; further: on the % scale 0 is the no-effect control and ±100 the full control effect
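HFF cells seeded 16 h at 37C, treated with compounds, infected with luciferase-reporter HCMV at MOI 1 PFU/cell; luciferase read at 72 h post infection, normalized to buffer-only and Salinomycin controls.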
* hit, by the source's call; i = inactive; ? = inconclusive; / = no result shown; [ ] = remark or other dose. Unless noted, the call rests on the fitted dose curve; in most records, active means well fitted curve in the direction sought with a large enough effect; inconclusive means small, poorly fitted or top-dose-only effect, or another doubt; inactive means no such curve, though single readings can be large; an effect the other way counts as inactive or inconclusive.

SMILES	SARS PLP yeast	HCV inhibitor	Sm TGR inh	Pf growth 48h	Pf growth 96h	HCMV inh
CC(=O)c1cccc(OCc2cc(C(=O)N3CC4C[C@@H]5CC3C[C@H](C4)C5)no2)c1	-4%	?	32µM*	?	16%	-10
COc1ccc(Br)cc1CN1CCN(CCO)CC1	0%	/	-23%	12%	-20%	-7
CC(C)Cc1nc(N2CCN(C(=O)c3ccco3)CC2)c(C#N)c2c1CCC2	-13%	?	?	2.3µM*	38%	-31
Cc1ccccc1C(=O)N=c1ccn(-c2nc3ccccc3nc2NS(=O)(=O)c2ccc(F)cc2)cc1	1%	-21%	-1%	-13%	-6%	-61*
COC(=O)C1=C(c2ccc(-c3ccccc3)c(F)c2)C[C@@H]2CC[C@H]1N2C(=O)NC1Cc2ccccc2C1	3%	?	2%	9.3µM*	?	-13
CCOc1ccccc1-c1nc(CN2CCN(C(=O)c3ccco3)CC2)c(C)o1	3%	-18%	?	-17%	-29%	-7
CCc1nc2c(OCC3COc4ccccc4O3)cccn2c1N(C)C(=O)c1ccccc1F (stereo not drawn)	/	/	/	/	/	-25
CN(C)CCCN(C(=O)c1cc(-c2cccs2)nc2ccccc12)c1nc2ccc(F)cc2s1	-15%	?	1%	3.3µM*	2.1µM*	18
COc1cccc(C2=NO[C@@H]3C(=O)N(c4ccc5c(c4)OCCO5)C(=O)[C@H]23)c1OC	-2%	7%	40µM*	54%	5%	-17
COc1cccc(CN=C2Nc3ccccc3CS2)c1	-1%	1%	11%	i	i	-17
C=CCn1c(N)cc(=O)nc1SCC(=O)N1CCN(c2ccc(F)cc2)CC1	-2%	11%	28µM*	-16%	18%	-6
CN(CC(=O)Nc1cccc(F)c1)C(=O)c1ccc(-c2ccc(Cl)cc2)o1	-19%	?	?	1.9µM*	1.7µM*	11
Cc1cc(O)c2c3c(c(=O)oc2c1)CCC(C)C3 (stereo not drawn)	-7%	8.9µM*	0%	?	?	?
N#Cc1ncc(-c2ccc3c(c2)OCCOCCOCCOCCO3)nc1C#N	24%	-9%	-15%	?	12µM*	-73*
Cc1ccc(/C=C2\NC(=S)NC2=O)cc1[N+](=O)[O-]	0%	-1%	1%	13%	85%	-22
Clc1cc(NCc2cccs2)ccc1N1CCOCC1	-12%	22%	45µM*	31%	3%	122
COCC(C)n1c(SCC(=O)N2CCCCC2)nc2ccccc2c1=O (stereo not drawn)	2%	-6%	0%	-24%	0%	31
Cc1ccc(-c2nnn(CC(=O)N(CCO)C(C(=O)NC3CCCC3)c3ccc(F)cc3)n2)o1 (stereo not drawn)	1%	10%	12%	0%	30%	-34
O=c1c(-c2ccco2)[n+]([O-])c2ccccc2n1OCc1c(F)cccc1F	-1%	-2%	16µM*	47%	97%	35
CC(=O)Nc1c(NC(=O)CC#N)[nH]c2c(c1=O)c(=O)n(C)c(=O)n2C	0%	15%	30%	17%	-25%	40
CCCCC1(C)NC(=O)c2c(C)sc(C(=O)OCC)c2N1 (stereo not drawn)	-16%	?	0%	?	8.3µM*	3
CC1Cc2ccccc2N1C(=O)COc1ccc2c(c1)OCO2 (stereo not drawn)	-9%	-12%	-25%	13%	-3%	9
O=C(Nc1ccc(Cl)cc1)O/N=C(\c1ccccc1)c1ccccn1	6%	-7%	9%	15%	39%	-14
O=C(OCCCOC(=O)c1ccccc1O)c1ccccc1O	?	/	-15%	19%	54%	2
Cc1cccc(C(=O)OCC(=O)c2c(N)n(CC(C)C)c(=O)n(C)c2=O)c1[N+](=O)[O-]	/	14µM*	0%	3%	12%	?
SMILES	SARS PLP yeast	HCV inhibitor	Sm TGR inh	Pf growth 48h	Pf growth 96h	HCMV inh
O=C(C[n+]1cccc(Br)c1)c1ccc(-c2ccccc2)cc1	-3%	?	-17%	1%	24%	-74*
CC(=O)Nc1ccc(NC(=O)c2c(C)nn(Cc3ccccc3)c2Cl)cc1	2%	5%	-7%	6%	-28%	-19
CC(C)c1ccc(NC(=O)C(c2ccc3c(c2)OCO3)N2CCCCC2)cc1 (stereo not drawn)	-6%	-5%	0%	/	/	-5
COc1ccc(-c2nc3ccccc3nc2-c2ccc(OC)cc2)cc1	6%	?	-11%	?	-36%	?
COc1ccc(C(C)=O)cc1COC(=O)CNC(=O)c1ccccc1F	10%	-11%	8.9µM*	18%	17%	38
Clc1ccc2c(N3CCCC3)ccnc2c1	0%	?	-16%	3.7µM*	/	?
CC1=CC2(C)NC(=O)C(C)C12 (stereo not drawn)	/	/	/	/	/	-8
CCN1CCN(C(=O)C2COc3ccccc3O2)CC1 (stereo not drawn)	0%	19%	22µM*	30%	36%	18
COC(=O)C1=CN(CCOC23CC4CC(CC(C4)C2)C3)C=C(C(=O)OC)C1c1ccsc1	-6%	32µM*	6%	?	?	-32
CCc1cc2c(Sc3nc4ccccc4s3)ncnc2s1	0%	6%	2%	1.9µM*	?	39
O=S(=O)(NCCc1ccccc1)c1cccs1	0%	-2%	7%	17%	26%	2
Cc1ccc(NC(=O)Cc2ccccc2Cl)cc1S(=O)(=O)N(C)C	17%	?	-3%	0%	?	-35
COc1ccc(Cl)cc1N1Cc2ccccc2C1	1%	-2%	45µM*	13µM*	/	-1
CC(C)c1ccc(C2=CC(c3cccc(Cl)c3)n3ncnc3N2)cc1 (stereo not drawn)	/	/	-17%	/	/	4
CCC(C)NC(=O)CCC(=O)Nc1ccc2nc(N3CCOCC3)cc(C)c2c1 (stereo not drawn)	?	-6%	3%	-4%	?	101
COCCCNC1=C(C#N)C(=O)NC2(CCCC2)S1	/	/	/	/	/	0
Cc1cc(NC(=O)Cn2nc(C)c([N+](=O)[O-])c2C)no1	0%	-22%	-1%	13%	8%	-35
CC(C)(C)c1ccc(C(=O)O[C@H]2[C@H](Cc3ccccc3)NS(=O)(=O)[C@H]3C[C@@H]4C=C[C@]23O4)cc1	6%	?	-7%	13µM*	12µM*	5
